Screening data as filed in PubChem BioAssay.
CYP2C9 inh: human CYP2C9 inhibition; P11712; AID 777; inhibition, % at 5 µM; CYP2C9 Supersomes, luciferin-H conversion, luminescence; 96,000 compounds, 20% hits;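 active means blocking of liver enzyme CYP2C9 beyond about 50% at 5 µM, limit read from the data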
CYP2C9 act: activators of human CYP2C9; P11712; recombinant CYP2C9, luciferin-H conversion, luminescence; stronger effect = higher value; factor 1 = untreated enzyme, 0 = blocked; activation factor at 5 µM; 96,000 compounds, 1.4% hits; AID 1024;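 active means activation factor of 2 or more for CYP2C9 at a 5 µM dose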;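 further: 0 = sulfaphenazole-blocked wells and 1 = vehicle-only wells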
CYP2C19 inh: inhibitors of human CYP2C19. CYP2C19 Supersomes, luciferin-H EGE luminescence, 30 min. inhibition, % at 5 µM. 96,000 compounds, 21% hits. AID 778;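 active means CYP2C19 inhibition above a set limit at 5 µM in the primary screen, cut at about 50% in these data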;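 further: plate controls were negative control wells for no effect and 2.5 mM tranylcypromine positive control for full effect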
CYP2C19 act: cytochrome P450 2C19 (human) activation | P33261 | recombinant CYP2C19, luciferin-H EGE luminescence; stronger effect = higher value; 0 = fully inhibited enzyme, 1 = untreated enzyme | activation factor at 5 µM | 96,000 tested, under 10 active | AID 1025;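 active means activation factor of at least 2 at 5 µM in the primary screen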;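 further: 0 = wells with 2.5 mM tranylcypromine and 1 = vehicle-only wells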
hDAT+cocaine: human DAT dopamine uptake with cocaine, either direction; LLC-PK1 hDAT cells, [14C]-dopamine uptake with cocaine IC80; actives deviate in either direction; B-score at 10 µM; 110,000 compounds, 1.3% hits; AID 449768;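 active means Z score or B-score, a plate-position-corrected score, falls beyond the plate's 99.7% confidence bounds, in either direction; inactive means both scores lie inside the 99.7% bounds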;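 further: scored against the spread of the other compound wells on the same plate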
Target sequence (Q01959 whole entry, looked up): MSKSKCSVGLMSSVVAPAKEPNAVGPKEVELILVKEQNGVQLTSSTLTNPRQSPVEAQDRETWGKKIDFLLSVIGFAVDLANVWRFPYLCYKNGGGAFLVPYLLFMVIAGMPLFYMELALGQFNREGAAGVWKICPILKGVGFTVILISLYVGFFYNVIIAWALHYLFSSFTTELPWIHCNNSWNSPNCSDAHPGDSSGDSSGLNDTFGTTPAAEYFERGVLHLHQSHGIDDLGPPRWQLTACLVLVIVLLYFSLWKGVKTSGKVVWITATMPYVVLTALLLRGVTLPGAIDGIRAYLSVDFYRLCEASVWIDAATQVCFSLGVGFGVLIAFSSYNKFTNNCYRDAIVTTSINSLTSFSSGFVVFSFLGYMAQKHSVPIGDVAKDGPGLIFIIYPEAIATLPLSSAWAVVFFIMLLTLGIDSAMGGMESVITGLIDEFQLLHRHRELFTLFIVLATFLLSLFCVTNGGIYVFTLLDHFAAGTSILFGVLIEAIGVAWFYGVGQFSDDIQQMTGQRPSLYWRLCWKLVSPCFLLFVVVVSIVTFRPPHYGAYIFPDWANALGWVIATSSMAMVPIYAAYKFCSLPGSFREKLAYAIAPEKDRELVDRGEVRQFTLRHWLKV
D1 allo mod: allosteric modulators of human D1 dopamine receptor. P21728. HEK293 D1, CRE-luciferase, dopamine EC30 potentiation; actives deviate in either direction. B-score at 10 µM. 58,000 compounds, 5.9% hits. AID 641;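 active means luminescence count or its row- and column-corrected plate score outside the 99.7% band of the plate's sample wells, on either side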
* hit, by the source's call. In the library only some 28% were active in any assay of this set; here they are far more common.

Results for COc1cccc(/C=N/NC(=O)CCc2ccccc2)c1 ?
CYP2C9 inh: 5; CYP2C9 act: 0.9; CYP2C19 inh: 60*; CYP2C19 act: 0.4; hDAT+cocaine: 0.33

How did C=CCn1c(SCC(=O)c2cc(C)n(Cc3cccs3)c2C)nnc1-c1ccncc1 do in these assays?
CYP2C9 inh: 36; CYP2C9 act: 0.6; CYP2C19 inh: 44; CYP2C19 act: 0.6; hDAT+cocaine: 0.25; D1 allo mod: 0.11

How did Cc1ccc(N(CC(=O)N2CCN(c3ccc(F)cc3)CC2)S(=O)(=O)c2c(C)nn(C)c2C)cc1 do in these assays?
CYP2C9 inh: -60; CYP2C9 act: 1.6; CYP2C19 inh: 85*; CYP2C19 act: 0.1; hDAT+cocaine: 1.7

Results for CCOc1cc(CNCCO)c(Cl)cc1OCC(=O)NCCc1ccccc1 ?
CYP2C9 inh: 14; CYP2C9 act: 0.9; CYP2C19 inh: 58*; CYP2C19 act: 0.4; hDAT+cocaine: 0.84

What do the screens show for `CCOC(=O)c1[nH]c2ccccc2c1NC(=O)CC(C)(C)C`?
CYP2C9 inh: 25; CYP2C9 act: 0.8; CYP2C19 inh: 19; CYP2C19 act: 0.8; hDAT+cocaine: -0.93; D1 allo mod: 0.58

Results for Cc1ccc(OCn2c(=O)sc3ccccc32)cc1 ?
CYP2C9 inh: 38; CYP2C9 act: 0.6; CYP2C19 inh: 56*; CYP2C19 act: 0.4; hDAT+cocaine: -0.065; D1 allo mod: 0.29

How did O=C(OCCCCN1C(=O)c2ccccc2C1=O)c1ccc(S(=O)(=O)N2CCCC2)cc1 do in these assays?
CYP2C9 inh: 16; CYP2C9 act: 0.8; CYP2C19 inh: -3; CYP2C19 act: 1; hDAT+cocaine: 0.021; D1 allo mod: -0.12

What do the screens show for `N#Cc1ccc(N=c2ssnc2Cl)cc1`?
CYP2C9 inh: 97*; CYP2C9 act: 0; CYP2C19 inh: 3; CYP2C19 act: 1; hDAT+cocaine: -0.53

How did CCCCNC(=O)Nc1cnn(CC)c1C(N)=O do in these assays?
CYP2C9 inh: -4; CYP2C9 act: 1; CYP2C19 inh: -1; CYP2C19 act: 1; hDAT+cocaine: 0.2; D1 allo mod: -0.52

How did COc1ccccc1S(=O)(=O)Cc1ccc(C(=O)N2CCN(c3ccccn3)CC2)o1 do in these assays?
CYP2C9 inh: 51*; CYP2C9 act: 0.5; CYP2C19 inh: 53*; CYP2C19 act: 0.5; hDAT+cocaine: 0.075; D1 allo mod: -0.044

How did Cc1cccc(N(C)S(=O)(=O)c2cccc3nsnc23)c1 do in these assays?
CYP2C9 inh: -70; CYP2C9 act: 1.7; CYP2C19 inh: 64*; CYP2C19 act: 0.4; hDAT+cocaine: 0.038; D1 allo mod: -1.5

How did COc1cccc(N2CC34C=CC(O3)C(C(=O)O)C4C2=O)c1 (configuration not stated) do in these assays?
CYP2C9 inh: 10; CYP2C9 act: 0.9; CYP2C19 inh: -16; CYP2C19 act: 1.2; hDAT+cocaine: 0.71

How did O=C1Nc2ccccc2C(O)(C(=O)NCc2ccc3c(c2)OCO3)N1c1ccccc1 (configuration not stated) do in these assays?
CYP2C9 inh: -4; CYP2C9 act: 1; CYP2C19 inh: 21; CYP2C19 act: 0.8; hDAT+cocaine: 2.2; D1 allo mod: -0.69

How did Cc1ncc(CSc2nnnn2-c2ccccc2)c(N)n1 do in these assays?
CYP2C9 inh: -13; CYP2C9 act: 1.1; CYP2C19 inh: 64*; CYP2C19 act: 0.4; hDAT+cocaine: -0.33; D1 allo mod: -1.1

Results for COc1c(Cl)ccc(Cl)c1C(=O)OCC(=O)O ?
CYP2C9 inh: 0; CYP2C9 act: 1; CYP2C19 inh: 9; CYP2C19 act: 0.9; hDAT+cocaine: 0.62; D1 allo mod: 0.51

Results for O=C(CCc1nc2ccccc2c(=O)[nH]1)N1CCN(C/C=C/c2ccccc2)CC1 ?
CYP2C9 inh: 52*; CYP2C9 act: 0.5; CYP2C19 inh: 33; CYP2C19 act: 0.7; hDAT+cocaine: 2.7; D1 allo mod: 0.065

What do the screens show for `COc1cccc(C2=NOC(C(=O)NCC3CCCO3)C2)c1` (configuration not stated)?
CYP2C9 inh: -70; CYP2C9 act: 1.7; CYP2C19 inh: 11; CYP2C19 act: 0.9; hDAT+cocaine: -0.61; D1 allo mod: -0.1

What do the screens show for `Cc1cc(C)n(S(=O)(=O)c2cc(Cl)ccc2Cl)n1`?
CYP2C9 inh: -66; CYP2C9 act: 1.7; CYP2C19 inh: 59*; CYP2C19 act: 0.4; hDAT+cocaine: -0.46; D1 allo mod: -0.85
